Screening data as filed in PubChem BioAssay.
hDAT+cocaine: changed human dopamine transporter uptake under cocaine IC80 | Q01959 | LLC-PK1 hDAT cells, [14C]-dopamine uptake with cocaine IC80; actives deviate in either direction | B-score at 10 µM | actives 1.3% (n = 110,000);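 active means Z score or B-score, a plate-position-corrected score, falls beyond the plate's 99.7% confidence bounds, in either direction; inactive means both scores lie inside the 99.7% bounds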
D1 mod: allosteric modulators of human D1 dopamine receptor; HEK293 D1, CRE-luciferase, dopamine EC30 potentiation; actives deviate in either direction; B-score at 10 µM; actives 5.9% (n = 58,000); AID 641;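 active means luminescence count or its row- and column-corrected plate score outside the 99.7% band of the plate's sample wells, on either side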
Target sequence (P21728 whole entry, looked up): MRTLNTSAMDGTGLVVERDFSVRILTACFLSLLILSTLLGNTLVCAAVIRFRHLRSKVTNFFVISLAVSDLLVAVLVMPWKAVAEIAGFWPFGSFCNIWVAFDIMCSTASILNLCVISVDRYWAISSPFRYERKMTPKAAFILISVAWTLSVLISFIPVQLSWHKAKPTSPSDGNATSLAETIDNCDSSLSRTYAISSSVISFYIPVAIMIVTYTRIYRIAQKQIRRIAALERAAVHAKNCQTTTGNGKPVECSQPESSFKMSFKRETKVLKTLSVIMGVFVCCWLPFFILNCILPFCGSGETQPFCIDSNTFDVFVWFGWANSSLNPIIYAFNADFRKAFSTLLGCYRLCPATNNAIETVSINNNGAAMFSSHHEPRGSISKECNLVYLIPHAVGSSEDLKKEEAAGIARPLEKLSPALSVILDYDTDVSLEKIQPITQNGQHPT
BAP1 inh: blocks human BAP1 ubiquitin-AMC hydrolysis; recombinant BAP1, Ub-AMC hydrolysis fluorescence kinetic; active compounds read low; calls only at 20 µM; actives 0.48% (n = 72,000);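 active means activity remaining at or below 50% of control, provided the compound also passes the data quality filters; inactive means the rest, including low values that fail the filters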
A number is an active result. The entries come from a sample that favours hits as a whole.

Screening CCCn1c(SCC(=O)NCCc2ccc(Cl)cc2Cl)n[nH]c1=O returned hDAT+cocaine 3.4, D1 mod inactive and BAP1 inh inactive.
For COC(=O)CN1C(c2ccc(O)cc2)Nc2ccc(Br)cc2C1c1ccccc1 (stereo not drawn) the results were BAP1 inh inactive.
`O=C(Cc1ccccc1)Nc1nc2ccccc2[nH]1` gave hDAT+cocaine inactive, D1 mod -5.5 and BAP1 inh inactive.
CCOC(=O)c1c(C)nc2sc(C(=O)Nc3ccc(C(C)=O)cc3)c(N)c2c1-c1ccc(OC)cc1 was read as hDAT+cocaine 3.6.
Screening OCC#CCSc1nnc(-c2ccc(Br)cc2)o1 returned hDAT+cocaine inactive, D1 mod inactive and BAP1 inh inactive.
NS(=O)(=O)c1ccc(CCNC(=O)CSc2ccccc2)cc1 was read as hDAT+cocaine inactive.
`CCCCc1ccc(NC(=O)COc2ccc(Cl)cc2)cc1` gave BAP1 inh inactive.
COC(=O)C(O)(CC(=O)Nc1ccc(OC)cc1)C(F)(F)F (stereo not drawn) was read as hDAT+cocaine inactive.
CNc1nc(OCC(F)(F)F)nc(N2CCOCC2)n1 was read as hDAT+cocaine inactive.
Screening OC(COc1ccc2ccccc2c1Cl)CN1CCOCC1 (stereo not drawn) returned hDAT+cocaine inactive, D1 mod inactive and BAP1 inh inactive.
CC1CCc2sc(NC(=O)c3cc(Cl)ccc3[N+](=O)[O-])c(C(N)=O)c2C1 (stereo not drawn) was read as BAP1 inh inactive.
Screening CC1CC(=O)NN=C1c1ccc(NCCO)c([N+](=O)[O-])c1 (stereo not drawn) returned hDAT+cocaine -2.6.
c1ccc(CNn2c(N3CCOCC3)nc3ccccc32)cc1 was read as hDAT+cocaine inactive, D1 mod -3.3 and BAP1 inh inactive.
For COC(=O)c1c(NC(=O)COc2ccc(Cl)cc2C)sc2c1CCC2 the results were BAP1 inh inactive.
For CC(=O)Nc1ccc(N2CCN(C(=O)c3cccs3)CC2)cc1 the results were hDAT+cocaine -8.2, D1 mod inactive and BAP1 inh inactive.
`Cc1onc(-c2ccccc2Cl)c1C(=O)N1CCc2ccccc21` gave hDAT+cocaine inactive, D1 mod -2.78 and BAP1 inh inactive.
`COCCNC(=O)CNC(=O)c1nn(-c2ccc(OC)c(Cl)c2)c(=O)c2ccccc12` gave hDAT+cocaine -6.83.
Screening COc1ccc(NC(=O)CSc2nc3ccc([N+](=O)[O-])cc3[nH]2)c(OC)c1 returned BAP1 inh inactive.
For C/C(=N\NC(=O)C1CCCN(S(=O)(=O)c2ccccc2)C1)c1ccncc1 (stereo not drawn) the results were hDAT+cocaine inactive.
For Cc1ccc(S(=O)(=O)NC(C)(C)CN2CCN(C(c3ccccc3)c3ccccc3)CC2)cc1 the results were BAP1 inh inactive.
COC(=O)c1ccc(-c2csc(NC(=O)c3cc(=O)c4ccccc4o3)n2)cc1 was read as BAP1 inh inactive.
For N=c1n(CCN2CCOCC2)c2ccccc2n1CC(=O)c1ccco1 the results were BAP1 inh inactive.
`Cc1cc(C)cc(-n2nc3c(c2NC(=O)c2ccc(S(=O)(=O)N4CCCC4)cc2)CSC3)c1` gave BAP1 inh inactive.
COc1ccc(C(=O)Nc2ccc(NC(=O)c3ccc(C(C)(C)C)cc3)cc2)cc1[N+](=O)[O-] was read as BAP1 inh inactive.
For CCN(CC)CCNS(=O)(=O)c1cccc2nsnc12 the results were BAP1 inh inactive.
For COCCNC(=O)c1sc2cc(Cl)ccc2c1Cl the results were BAP1 inh inactive.
Screening C=CCSc1nnc(-c2cc3c(-c4ccccc4)nn(C)c3s2)n1C returned hDAT+cocaine inactive.
`COc1ccccc1N1CCN(CC(O)COc2cccc3ccccc23)CC1` (stereo not drawn) gave hDAT+cocaine inactive, D1 mod inactive and BAP1 inh inactive.
For Oc1[nH]c2ccccc2c1C=Nc1ccc2c(c1)OCCO2 the results were hDAT+cocaine inactive, D1 mod -2.9 and BAP1 inh inactive.
Screening CC(NC(=O)C1CCCC1)c1ccc2c(c1)OCCO2 (stereo not drawn) returned hDAT+cocaine inactive.
Cc1sc(NC(=O)c2cccc(Cl)c2)nc1-c1ccccc1 was read as BAP1 inh inactive.
CCCCN(C(=O)NC(=O)NC(C)(C)C)S(C)(=O)=O was read as BAP1 inh inactive.
`O=C(O)c1ccc([N+](=O)[O-])c2c1NC(C(=O)O)C1CC=CC21` (stereo not drawn) gave BAP1 inh inactive.
CCOc1cc(C2C(C(=O)OC)=C(C)NC3=C2C(=O)CC(c2ccc(OC)cc2)C3)cc(Cl)c1O (stereo not drawn) was read as BAP1 inh inactive.
O=C(CCCNS(=O)(=O)c1cccc2nsnc12)NCCc1ccccc1 was read as hDAT+cocaine inactive, D1 mod -4 and BAP1 inh inactive.
`CCCCNC(=O)n1c(SC)nc2ccccc21` gave hDAT+cocaine inactive.
For O=C(Nc1ncc(Cc2ccccc2)s1)C1CCCO1 (stereo not drawn) the results were hDAT+cocaine inactive, D1 mod -3.7 and BAP1 inh inactive.
Screening Cc1cccc(NC(=O)CC2Sc3ccc(C(F)(F)F)cc3NC2=O)c1C (stereo not drawn) returned BAP1 inh inactive.
Screening CCOC(=O)c1oc2ccccc2c1NC(=O)COc1cccc(OC)c1 returned hDAT+cocaine inactive and BAP1 inh inactive.
Screening O=C(Nc1cccn(Cc2ccccc2)c1=O)NC1CCCCC1 returned hDAT+cocaine inactive.
CCCn1c(SCC(=O)NC(=O)NCc2ccco2)n[nH]c1=O was read as hDAT+cocaine inactive, D1 mod inactive and BAP1 inh inactive.
Screening Cc1cccc(Cn2c(N(C)CCO)nc3c2c(=O)[nH]c(=O)n3C)c1 returned hDAT+cocaine inactive.
`Cc1noc(C)c1C(=O)Nc1cccnc1` gave hDAT+cocaine inactive, D1 mod inactive and BAP1 inh inactive.
CCOc1ccccc1NC(=O)Cn1nnc(C(=O)Nc2ccc(C)cc2)c1N was read as hDAT+cocaine inactive, D1 mod -5.26 and BAP1 inh inactive.
CCn1cc(C(=O)NCc2ccc(C)o2)c2cc(OC)c(OC)cc2c1=O was read as hDAT+cocaine inactive, D1 mod -6.3 and BAP1 inh inactive.
N#CC1=C(N)C(C#N)(C#N)C(c2cccnc2)C2CCCC=C12 (stereo not drawn) was read as hDAT+cocaine inactive, D1 mod inactive and BAP1 inh inactive.
`Cc1nn(-c2ccc(F)cc2F)c2c1-c1nc(N3CCCC3)ncc1CC2` gave hDAT+cocaine inactive and D1 mod -5.94.
Screening Cc1ccc(C(=O)Nc2cc(C34CC5CC(CC(C5)C3)C4)ccc2C)cc1 returned BAP1 inh inactive.
Cc1cccnc1Nc1nc(-c2ccccn2)cs1 was read as hDAT+cocaine inactive.
Screening O=C(CSc1nc2c(cnn2-c2ccc(F)cc2)c(=O)[nH]1)N1CCOCC1 returned hDAT+cocaine -7.9 and D1 mod inactive.
`Brc1ccc(C=NC2C3CC4CC(C3)CC2C4)cc1` (stereo not drawn) gave BAP1 inh inactive.
For COCc1nc(-c2cc(Br)ccc2OC)no1 the results were hDAT+cocaine 2.86, D1 mod inactive and BAP1 inh inactive.
